Drawing on PubChem BioAssay (NCATS), this text covers activity change, negative = cytotoxicity and Potency for 15 compounds.

Values joined by “and” are separate entries in the source; they are usually repeats but may differ in a detail not shown here. Equal values may be shown once. Results filed as inconclusive are left out. A number with no mark means an inactive call. Active and inactive are the calls of the source. Calls come from the whole dose curve; as a rule, active = well fitted cell-killing curve with a large enough effect; inconclusive = small, poorly fitted or top-dose-only effect; inactive = flat fitted curve, though single readings scatter.
Potency is the fitted concentration of half-maximal effect.

The nature of this assay: Cell Viability - N2a (AID 540).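 For activity change, negative = cytotoxicity: plate controls were DMSO alone for no effect and tamoxifen control for full effect.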 Note: nearly all actives have a fitted effect of over 45% in size. Particulars: N2a mouse neuroblastoma cell viability; activity change, negative = cytotoxicity: at 92.2 µM (top of the series). An excerpt:
NIH Chemical Genomics Center [NCGC]
NIH Molecular Libraries Screening Centers Network [MLSCN]
National Institutes of Environmental Health Sciences [NIEHS]
National Toxicology Program [NTP]
We have developed a 1536-well cell-based assay for quantitative high throughput screening (qHTS) against a number of cell lines to determine in vitro cytotoxicity of small molecules. This particular assay uses the N2a cell line which is derived from mouse neuroblastoma.
NCGC Assay Protocol Summary:
The CellTiter-Glo luminescent cell viability assay (Promega) is a homogeneous method to measure the number of viable cells in culture. The end point readout of this assay is based on quantitation of intracellular ATP, an indicator of metabolic activity, using the luciferase reaction. Luciferase catalyzes the oxidation of beetle Luciferin to oxyluciferin and light in the presence of ATP. The luminescent signal is proportional to amount of ATP present.
Using the CellTiter-Glo luminescent cell viability assay, the amount of cellular ATP was measured in the N2a cell line with complete culture medium following compound treatment for 40 hours. The assay was performed in opaque white Kalypsys 1536-well plates. In the screen, tamoxifen and doxorubicin were used as positive controls. Library compounds were measured for their ability to cause acute toxicity in the cell line, as reflected by a decrease in intracellular ATP levels, in a concentration-dependent manner. […] AC50 values were determined from concentration-response data modeled with the standard Hill equation.
qHTS protocol for CellTiter Glo N2a cellular assay
[Step] [Parameter] [Value] [Description]
1. Reagent; 5 uL; 1500 N2a cells/well
2. Time; 5 hr; 37 °C incubation
4. Controls; 23 nL; Tamoxifen 0.34 uM to 100 uM & Doxorubicin 0.02 nM to 100 uM
5. Time; 40 hr; 37 °C incubation
6. Reagent; 5 uL; CellTiter Glo reagent
7. Time; 20 min; Room Temperature
8. Detection; Luminescence; Viewlux plate reader
Keywords: cell viability, cytotoxicity, N2a cell line, luminescence, NTPHTS, NTPHTS_NCGC, NIEHS, EPA, DSSTox, MLSMR, MLSCN, NIH Roadmap, qHTS, NCGC
With `CCCCOC(=O)c1ccc(O)cc1`, the activity change, negative = cytotoxicity is 2.23%.

On to `O=C1O[C@H]([C@@H](O)CO)C(O)=C1O`, for which the activity change, negative = cytotoxicity was 3.88%.

For the compound `Cc1cc2nc3c(=O)[nH]c(=O)nc-3n(C[C@H](O)[C@H](O)[C@H](O)CO)c2cc1C`, the activity change, negative = cytotoxicity is 0.316%.

As for `COc1ccccc1O`, the activity change, negative = cytotoxicity was 1.24% and 7.3% and 7.13%.

For `NC(=O)N/N=C/c1ccc([N+](=O)[O-])o1`, the Potency was 31.6 µM (active).

Consider `CC1(C)[C@@H]2CC[C@@]1(C)C(=O)C2`, for which the activity change, negative = cytotoxicity is 2.78%.

On to `Cc1c(O)cccc1C(=O)N[C@@H](CSc1ccccc1)[C@H](O)CN1C[C@H]2CCCC[C@H]2C[C@H]1C(=O)NC(C)(C)C`, for which the activity change, negative = cytotoxicity was -108% (active).

In the case of `NCCNCCNCCN`, the activity change, negative = cytotoxicity is -20%.

Turning to `Nc1ccc(S(=O)(=O)Nc2nccs2)cc1`, the activity change, negative = cytotoxicity is -2.29%.

`CCCCCCCCCCCCOS(=O)(=O)O`: the activity change, negative = cytotoxicity is -3.87% and -0.403%.

`NCCNCCNCCNCCN`: the activity change, negative = cytotoxicity is -2.82%.

As for `[Cl][In]([Cl])[Cl]`, the activity change, negative = cytotoxicity was -0.39%.

Take `CC12CCC(CC1)C(C)(C)O2`: the activity change, negative = cytotoxicity was -7.51%.

With `Oc1cccc(O)c1`, the activity change, negative = cytotoxicity was -7.46%.

Take `Cc1cc(CC(=O)O)n(C)c1C(=O)c1ccc(Cl)cc1`: the activity change, negative = cytotoxicity is -9.12%.
